Data: PubChem BioAssay (NCATS)
Inconclusive results are not listed. Active and inactive are the calls of the source. Calls follow the shape of the dose curve; as a rule, active = well fitted curve in the direction sought with a large enough effect; inconclusive = small, poorly fitted or top-dose-only effect, or another doubt; inactive = no such curve, though single readings can be large; an effect the other way counts as inactive or inconclusive.

Columns and labels:
[1] = qHTS of pediatric cancer cell lines to identify multiple opportunities for drug repurposing: Primary screen for MG 63 (6-TG R) cells (AID 1347105); also: nearly all actives have a fitted effect of over 50% in size
In short: (§1)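 Following a 5-hour attachment period, cells at 500-1,000/well received compounds and were cultured for 48 hours. CellTiter-Glo was added and luminescence read to estimate viable, metabolically active cells.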

[2] = qHTS of pediatric cancer cell lines to identify multiple opportunities for drug repurposing: Primary screen for control Hh wild type fibroblast cells (AID 1347106);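 also: series mostly up to about 46 µM; a drop in luminescence marks cytotoxicity and a rise apparent proliferation; nearly all actives have a fitted effect of over 55% in size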
In short: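 Viability after 48 h compound treatment at 37C, 500-1,000 cells/well, read as ATP luminescence with CellTiter-Glo. Primary screens used 11-point (MIPE, 0.78 nM-46 µM) or 8-point (NPC, 0.59 nM-46 µM) final concentrations; follow-up screens used 11-point dilutions.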

[3] = qHTS of pediatric cancer cell lines to identify multiple opportunities for drug repurposing: Primary screen for Rh30 cells (AID 1347107); also: series mostly up to about 46 µM; nearly all actives have a fitted effect of over 75% in size
In short: (§2)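 Cells (500-1,000/well) rested 5 h, then received compounds for 48 h; metabolically active cells were measured by CellTiter-Glo luminescence. Final concentrations spanned up to 46 µM (MIPE, 11-point) or 0.59 nM-46 µM (NPC, 8-point) in primary screens, 11-point in follow-ups.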

[4] = qHTS of pediatric cancer cell lines to identify multiple opportunities for drug repurposing: Primary screen for Rh41 cells (AID 1347108);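 also: series mostly up to about 46 µM; luminescence drop marks cytotoxic hits; nearly all actives have a fitted effect of over 70% in size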
In short: as §1

[5] = qHTS of pediatric cancer cell lines to identify multiple opportunities for drug repurposing: Confirmatory screen for NB1643 cells (AID 1347109); also: nearly all actives have a fitted effect of over 45% in size
In short: as §2

[6] = qHTS of pediatric cancer cell lines to identify multiple opportunities for drug repurposing: Confirmatory screen for A673 cells (AID 1347110);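 also: potency is read from the fitted curve at half-maximal effect; cells exposed to compound for 48 h before the viability read; nearly all actives have a fitted effect of over 65% in size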
In short: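 Concentration-response curves came straight from titrations: 11 points (0.78 nM to 46 µM) for MIPE and several concentrations (0.59 nM to 46 µM) for NPC in primary, 11 points in follow-up. Readout: ATP luminescence at 48 h.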

[7] = qHTS of pediatric cancer cell lines to identify multiple opportunities for drug repurposing: Confirmatory screen for SK-N-MC cells (AID 1347111); conditions: SK-N-MC cell viability;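 also: potency is read from the fitted curve at half-maximal effect; cells exposed to compound for 48 h before the readout; nearly all actives have a fitted effect of over 70% in size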
In short: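 Seed 500-1,000 cells/well; rest 5 h at 37 degrees C. Pin-transfer compounds, 11-point titration. Incubate 48 h. Add CellTiter-Glo, 15 min RT, read luminescence.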

[8] = qHTS of pediatric cancer cell lines to identify multiple opportunities for drug repurposing: Confirmatory screen for BT-12 cells (AID 1347112); also: nearly all actives have a fitted effect of over 55% in size
In short: as §2

[9] = qHTS of pediatric cancer cell lines to identify multiple opportunities for drug repurposing: Confirmatory screen for LAN-5 cells (AID 1347113); also: nearly all actives have a fitted effect of over 65% in size
In short: as §2

[10] = qHTS of pediatric cancer cell lines to identify multiple opportunities for drug repurposing: Confirmatory screen for DAOY cells (AID 1347114); also: nearly all actives have a fitted effect of over 65% in size
In short: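 Viability measured as metabolically active cells via CellTiter-Glo luminescence following 48 hours of compound exposure, 11-point dilutions in confirmatory testing. 500-1,000 cells/well plated 5 hours before dosing; controls were DMSO and 2.3 µM bortezomib.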

Measured: Potency

CC1=C(C)C(=O)C(CCCCC#CCCCC#CCO)=C(C)C1=O
inactive: [1] | [2] | [3] | [4]

CNCCC(Oc1ccccc1OC)c1ccccc1 (stereo not given)
inactive: [1] | [2] | [3] | [4]

Cc1ccc(Cl)c(Nc2ccccc2C(=O)O)c1Cl
inactive: [2] | [3] | [4]

CC(=O)OC(C)C[N+](C)(C)C (stereo not given)
inactive: [2] | [3] | [4]

COc1ccc(CCN(C)CCCC(C#N)(c2cc(OC)c(OC)c(OC)c2)C(C)C)cc1OC (stereo not given)
inactive: [2] | [3]

Nc1ncn([C@@H]2O[C@H](CO)[C@@H](O)[C@H]2O)c(=O)n1
inactive: [1] | [3]

CNCCCN1c2ccccc2CCc2ccccc21
inactive: [2] | [3] | [4]

C(=C\c1ccccc1)/CN1CCN(C(c2ccccc2)c2ccccc2)CC1
inactive: [2] | [3] | [4]

COCCOC(=O)C1=C(C)NC(C)=C(C(=O)OC(C)C)C1c1cccc([N+](=O)[O-])c1 (stereo not given)
inactive: [2]

Cc1ccc(=O)n(-c2ccccc2)c1
inactive: [1] | [2] | [3] | [4]

CC(C)[N+](C)(CCOC(=O)C1c2ccccc2Oc2ccccc21)C(C)C
inactive: [1] | [2] | [3] | [4]

CN/C(=C\[N+](=O)[O-])NCCSCc1ccc(CN(C)C)o1
active: [6] 5.22 µM | [7] 11.7 µM
inactive: [1] | [2] | [3] | [5] | [8] | [9] | [10]

CCOC(=O)C1=C(C)NC(C)=C(C(=O)OC)C1c1cccc([N+](=O)[O-])c1 (stereo not given)
inactive: [2] | [3] | [4]

CC(C)(C)c1ccc(C(=O)CCCN2CCC(OC(c3ccccc3)c3ccccc3)CC2)cc1
inactive: [2]

CCn1nc(C(=O)O)c(=O)c2cc3c(cc21)OCO3
inactive: [1] | [2] | [3] | [4]
